Test results reported in PubChem BioAssay (Tox21).
Active and inactive are the calls of the source. Unless noted, the call rests on the fitted dose curve; in most records, active means well fitted curve in the direction sought with a large enough effect in the repeat runs; inconclusive means weak or mixed curves; inactive means no such curve, though single readings can be large; an effect the other way counts as inactive or inconclusive.

Tests used:
[1] = qHTS assay to identify small molecule antagonists of the thyroid receptor (TR) signaling pathway - cell viability counter screen (AID 743064); further: nearly all actives have a fitted effect of over 50% in size; further: potency means the concentration at half of the fitted maximal effect
How it was run: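 GH3.TRE-Luc rat pituitary cells dosed after 4 hr plating, co-stimulated with T3 at 1 nM final, incubated 23.5 h at 37 C. Viability measured in the same wells by CellTiter-Fluor fluorescence after 30 min further at 37 C.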

[2] = system: thyroid hormone receptor (rat, GH3 cells); test: qHTS assay to identify small molecule agonists of the thyroid receptor (TR) signaling pathway (AID 743066; calls by dose curve; further: potency means the concentration at half of the fitted maximal effect)
[3] = molecular target: Estrogen receptor (Homo sapiens) (UniProt P03372); test: qHTS assay to identify small molecule antagonists of the estrogen receptor alpha (ER-alpha) signaling pathway (AID 743069; active means well fitted curve in the direction sought with a large enough effect in the signal ratio in the repeat runs, not every such curve was filed as active; inconclusive means weak or mixed curves, or effect the other way; inactive means no such curve, though single readings can be large or run the other way; the % refers to the signal ratio)
Estrogen receptor (Homo sapiens), sequence (P03372 whole entry, looked up): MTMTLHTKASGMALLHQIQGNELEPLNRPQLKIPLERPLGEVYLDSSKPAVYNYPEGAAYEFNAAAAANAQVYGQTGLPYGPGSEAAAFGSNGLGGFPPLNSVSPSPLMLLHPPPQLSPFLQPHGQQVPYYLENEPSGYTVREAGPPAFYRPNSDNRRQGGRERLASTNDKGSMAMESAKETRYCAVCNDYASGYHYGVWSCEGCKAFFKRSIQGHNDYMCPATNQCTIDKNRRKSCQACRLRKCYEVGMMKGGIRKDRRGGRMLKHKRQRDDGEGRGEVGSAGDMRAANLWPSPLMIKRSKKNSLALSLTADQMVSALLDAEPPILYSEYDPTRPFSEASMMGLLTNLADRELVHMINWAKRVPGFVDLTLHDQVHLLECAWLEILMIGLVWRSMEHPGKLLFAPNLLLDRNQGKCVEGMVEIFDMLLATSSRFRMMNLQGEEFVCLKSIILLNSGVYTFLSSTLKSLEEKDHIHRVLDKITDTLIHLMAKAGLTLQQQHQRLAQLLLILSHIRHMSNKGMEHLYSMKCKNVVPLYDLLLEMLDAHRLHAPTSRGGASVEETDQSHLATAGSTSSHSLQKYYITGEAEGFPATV
How it was run: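 Screening used a UAS-driven beta-lactamase reporter integrated into HEK293 cells expressing ER-alpha, stimulated with 17beta-estradiol alongside test compounds over 18 hr at 37C; signal came from LiveBLAzer B/G FRET fluorescence.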

[4] = qHTS assay to identify small molecule antagonists of the estrogen receptor alpha (ER-alpha) signaling pathway - cell viability counter screen (AID 743074; calls by dose curve; further: nearly all actives have a fitted effect of over 45% in size; further: potency means the concentration at half of the fitted maximal effect)
[5] = molecular target: Estrogen receptor (Homo sapiens) (UniProt P03372); test: qHTS assay to identify small molecule agonists of the estrogen receptor alpha (ER-alpha) signaling pathway (AID 743075; calls by dose curve; further: potency means the concentration at half of the fitted maximal effect)
[6] = molecular target: Estrogen receptor (Homo sapiens) (UniProt P03372); test: qHTS assay to identify small molecule agonists of the estrogen receptor alpha (ER-alpha) signaling pathway using the BG1 cell line (AID 743079); details: BG1Luc4E2 cells, ERE-luciferase agonist, 22 h; activation: at 70.3 µM (top of the series); further: nearly all actives have a fitted effect of over 20% in size; further: potency means the concentration at half of the fitted maximal effect
[7] = qHTS assay to identify small molecule antagonists of the estrogen receptor alpha (ER-alpha) signaling pathway using the BG1 cell line (AID 743080; calls by dose curve;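 further: BG1 cells stimulated with 17beta-estradiol alongside compound; nearly all actives have a fitted effect of over 25% in size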; further: potency means the concentration at half of the fitted maximal effect)
How it was run: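 Endogenous full-length ER-alpha in BG1-Luc-4E2 cells drives a stably integrated 4×ERE luciferase gene; compounds were tested against 17beta-estradiol over 21.5 h, with luminescence and multiplexed viability fluorescence recorded.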

[8] = qHTS assay to identify small molecule antagonists of the estrogen receptor alpha (ER-alpha) signaling pathway using the BG1 cell line - cell viability counter screen (AID 743081);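 further: compound given together with 17beta-estradiol as the ER stimulus; nearly all actives have a fitted effect of over 45% in size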
[9] = molecular target: Aromatase (Homo sapiens) (UniProt P11511); test: qHTS assay to identify aromatase inhibitors (AID 743083); further: nearly all actives have a fitted effect of over 55% in size; further: potency means the concentration at half of the fitted maximal effect
Aromatase (Homo sapiens), sequence (P11511 whole entry, looked up): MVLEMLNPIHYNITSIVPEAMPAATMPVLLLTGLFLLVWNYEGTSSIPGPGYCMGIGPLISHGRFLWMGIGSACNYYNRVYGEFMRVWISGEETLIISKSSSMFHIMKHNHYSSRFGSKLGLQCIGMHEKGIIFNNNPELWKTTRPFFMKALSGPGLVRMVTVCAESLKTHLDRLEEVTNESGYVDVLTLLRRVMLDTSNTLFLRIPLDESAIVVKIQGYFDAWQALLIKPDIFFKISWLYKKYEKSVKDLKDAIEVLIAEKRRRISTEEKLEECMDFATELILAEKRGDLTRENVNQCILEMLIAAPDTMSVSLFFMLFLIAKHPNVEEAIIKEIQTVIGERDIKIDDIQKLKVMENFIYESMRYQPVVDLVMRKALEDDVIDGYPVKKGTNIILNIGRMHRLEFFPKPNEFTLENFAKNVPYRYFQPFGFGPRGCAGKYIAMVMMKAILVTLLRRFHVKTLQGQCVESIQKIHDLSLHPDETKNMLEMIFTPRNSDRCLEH

[10] = qHTS assay to identify small molecule antagonists of the thyroid receptor (TR) signaling pathway (AID 743065); further: nearly all actives have a fitted effect of over 55% in size
How it was run: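 GH3.TRE-Luc rat pituitary cells carrying two TR response elements driving luciferase were plated for 4 h, given compound plus 1 nM T3 (final), and incubated 23.5 h at 37 C. ONE-Glo luminescence measured reporter inhibition; CellTiter-Fluor fluorescence tracked cytotoxicity.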

Measured: Potency

CC(C)=CCC/C(C)=C/C=C/C(C)=C/C=C/C(C)=C/C=C/C=C(C)/C=C/C=C(C)/C=C/C=C(\C)CCC=C(C)C
active: [5] 7.56 µM [inconclusive] | [6] 6.68 µM
not listed: [10]
inactive: all other assays above

C[C@@H]1C[C@H]2C3C[C@H](F)C4=CC(=O)C=CC4(C)[C@@]3(F)[C@@H](O)CC2(C)[C@@]1(O)C(=O)COC(=O)C(C)(C)C (stereo not given in full)
not listed: [3] | [7] | [10]
inactive: all other assays above

Cc1cccc(C)c1N(CCCc1cccnc1)C(=O)C(C)N (stereo not given)
active: [9] 5.96 µM
not listed: [10]
inactive: all other assays above

NCCCC[C@H](N)C(=O)O
not listed: [2] | [10]
inactive: all other assays above

CC1(C)S[C@@H]2[C@H](NC(=O)Cc3ccccc3)C(=O)N2[C@H]1C(=O)O
not listed: [2] | [10]
inactive: all other assays above

CCC[C@@]1(CCc2ccccc2)CC(O)=C([C@H](CC)c2cccc(NS(=O)(=O)c3ccc(C(F)(F)F)cn3)c2)C(=O)O1
inactive: [1] | [2] | [4] | [8] | [9]

CCC(=O)OCC(=O)[C@@]1(OC(=O)CC)[C@@H](C)C[C@H]2[C@@H]3CCC4=CC(=O)C=C[C@]4(C)[C@@]3(Cl)[C@@H](O)C[C@@]21C
active: [9] 2.66 µM
not listed: [5] | [7] | [10]
inactive: all other assays above

O=C(O)[C@H](CC(=O)N1C[C@H]2CCCC[C@H]2C1)Cc1ccccc1
active: [6] 33.5 µM
not listed: [4] | [10]
inactive: all other assays above

N[C@@H](C(=O)N[C@@H]1C(=O)N2C(C(=O)O)=C(Cl)CC[C@H]12)c1ccccc1
not listed: [7] | [8] | [10]
inactive: all other assays above

O=C(O)c1cc(O)c2c(c1)[O][Bi][O]2
active: [5] 0.012 µM [inconclusive] | [6] 0.0019 µM
not listed: [3] | [10]
inactive: all other assays above

CC1(C)N=C(N)N=C(N)N1c1ccc(Cl)cc1
active: [4] 12 µM
not listed: [6] | [10]
inactive: all other assays above

CCOc1cc(-c2nccc3cc(OC)c(OC)cc23)cc(OCC)c1OCC
inactive: [2] | [4] | [5]
active: [1] 29.8 µM

CC(=O)O[C@H]1CC[C@@]2(C)C(=CC[C@@H]3[C@@H]2CC[C@]2(C)C(c4cccnc4)=CC[C@@H]32)C1
active: [1] 29.8 µM | [5] 13.4 µM [activator] | [6] 29.8 µM
not listed: [10]
inactive: all other assays above

CCOC(=O)Oc1c(OC)cc(C(=O)O[C@@H]2C[C@@H]3CN4CCc5c([nH]c6cc(OC)ccc56)[C@H]4C[C@@H]3[C@H](C(=O)OC)[C@H]2OC)cc1OC
inactive: [1] | [2] | [4] | [8]

Cc1cccc(Nc2ncccc2C(=O)O)c1C
inactive: [1] | [2] | [4] | [5] | [8] | [9]

CCCCC/C=C\CCC(=O)N[C@H]1[C@H](Oc2c3cc4cc2Oc2ccc(cc2Cl)[C@@H](O[C@@H]2O[C@H](CO)[C@@H](O)[C@H](O)[C@H]2NC(C)=O)[C@@H]2NC(=O)[C@H](NC(=O)[C@@H]4NC(=O)[C@H]4NC(=O)[C@@H](Cc5ccc(c(Cl)c5)O3)NC(=O)[C@H](N)c3ccc(O)c(c3)Oc3cc(O)cc4c3)c3ccc(O)c(c3)-c3c(O[C@H]4O[C@H](CO)[C@@H](O)[C@H](O)[C@@H]4O)cc(O)cc3[C@@H](C(=O)O)NC2=O)O[C@H](CO)[C@@H](O)[C@@H]1O
not listed: [8] | [10]
inactive: all other assays above

NC(=O)C[C@@H](N)C(=O)O
inactive: [1] | [2] | [4] | [9]

CC(C)[C@@H](C)/C=C/[C@@H](C)[C@H]1CC[C@H]2/C(=C/C=C3\C[C@@H](O)CC[C@@H]3C)CCC[C@]12C
not listed: [10]
inactive: all other assays above

Cc1cccc(C)c1Nc1ncccc1C(=O)O
not listed: [6] | [7] | [10]
inactive: all other assays above

CC(=O)Nc1c(I)c(C(=O)N[C@H]2C(O)O[C@H](CO)[C@@H](O)[C@@H]2O)c(I)c(N(C)C(C)=O)c1I (stereo not given in full)
not listed: [2] | [10]
inactive: all other assays above

CC(C)CCC[C@@H](C)[C@H]1CC(=O)C2=C3CC[C@H]4C[C@@H](O)CC[C@]4(C)[C@H]3CC[C@@]21C
not listed: [4] | [10]
inactive: all other assays above

NC[C@@H]1O[C@H](O[C@H]2[C@@H](O)[C@H](O[C@@H]3[C@@H](O)[C@H](N)C[C@H](N)[C@H]3O[C@H]3O[C@H](CO)[C@@H](O)[C@H](O)[C@H]3N)O[C@@H]2CO)[C@H](N)[C@@H](O)[C@@H]1O
active: [6] 26.6 µM
not listed: [2] | [10]
inactive: all other assays above

CCC(=O)O[C@]1(C(=O)CCl)[C@@H](C)C[C@H]2[C@@H]3C[C@H](F)C4=CC(=O)C=C[C@]4(C)[C@@]3(F)[C@@H](O)C[C@@]21C
inactive: [1] | [2] | [4] | [8] | [9]

COc1cc2c(cc1OC)[C@@H](c1ccccc1)CN(C)CC2
not listed: [3] | [9] | [10]
inactive: all other assays above

C[C@]12C=CC(=O)N[C@@H]1CC[C@@H]1[C@@H]2CC[C@]2(C)[C@@H](C(=O)Nc3cc(C(F)(F)F)ccc3C(F)(F)F)CC[C@@H]12
inactive: [1] | [2] | [5] | [8] | [9]

COc1cc(C)c(/C=C/C(C)=C/C=C/C(C)=C/C(=O)O)c(C)c1C
active: [2] 5.96 µM | [5] 4.25 µM [inconclusive] | [7] 0.473 µM
inactive: [1] | [4] | [8]

CC1(C)C2CC[C@]3(C)[C@H](C(=O)C=C4[C@@H]5C[C@@](C)(C(=O)O)CC[C@]5(C)CC[C@]43C)[C@@]2(C)CC[C@@H]1O[C@H]1O[C@H](C(=O)O)[C@@H](O)[C@H](O)[C@H]1O[C@@H]1O[C@H](C(=O)O)[C@@H](O)[C@H](O)[C@H]1O (stereo not given in full)
inactive: [1] | [2] | [4] | [8] | [9]

c1ccc2cc(C3=NCCN3)ccc2c1
not listed: [7] | [10]
inactive: all other assays above

CN[C@@H]1[C@H](O[C@H]2[C@H](O[C@H]3[C@H](O)[C@@H](O)[C@H](N=C(N)N)[C@@H](O)[C@@H]3N=C(N)N)O[C@@H](C)[C@]2(O)CO)O[C@@H](CO)[C@H](O)[C@H]1O
inactive: [1] | [4] | [8] | [9]

C[C@H](CCCC(C)(C)O)[C@H]1CC[C@H]2[C@@H]3CC=C4C[C@@H](O)CC[C@]4(C)[C@H]3CC[C@]12C
inactive: [1] | [4] | [8] | [9]

CC1CS(=O)(=O)CCN1/N=C/c1ccc([N+](=O)[O-])o1 (stereo not given)
not listed: [1]
inactive: all other assays above

CS(=O)(=O)OCC(O)C(O)COS(C)(=O)=O (stereo not given)
not listed: [1]
inactive: all other assays above

CN(C)CCC=C1c2ccccc2C(C)(C)c2ccccc21
active: [1] 13.3 µM
inactive: [3] | [6] | [7] | [8]

CCCCCCCCCCCCCCCC(=O)OC[C@@H](O)[C@H]1OC[C@H](O)[C@H]1O
not listed: [2] | [4] | [10]
inactive: all other assays above

CC1(C)S[C@@H]2[C@H](NC(=O)[C@H](NC(=O)N3CCN(S(C)(=O)=O)C3=O)c3ccccc3)C(=O)N2[C@H]1C(=O)O
active: [6] 11.9 µM
not listed: [1]
inactive: all other assays above

CC(C)Cc1ccc([C@@H](C)C(=O)NS(C)(=O)=O)cc1
not listed: [1]
inactive: all other assays above

CC(=O)N=c1sc(S(N)(=O)=O)nn1C
not listed: [1]
inactive: all other assays above
